Experiment [1] addresses T1, Protein deacetylase HDAC6 (Homo sapiens) (UniProt Q9UBN7).
T1 sequence (whole entry): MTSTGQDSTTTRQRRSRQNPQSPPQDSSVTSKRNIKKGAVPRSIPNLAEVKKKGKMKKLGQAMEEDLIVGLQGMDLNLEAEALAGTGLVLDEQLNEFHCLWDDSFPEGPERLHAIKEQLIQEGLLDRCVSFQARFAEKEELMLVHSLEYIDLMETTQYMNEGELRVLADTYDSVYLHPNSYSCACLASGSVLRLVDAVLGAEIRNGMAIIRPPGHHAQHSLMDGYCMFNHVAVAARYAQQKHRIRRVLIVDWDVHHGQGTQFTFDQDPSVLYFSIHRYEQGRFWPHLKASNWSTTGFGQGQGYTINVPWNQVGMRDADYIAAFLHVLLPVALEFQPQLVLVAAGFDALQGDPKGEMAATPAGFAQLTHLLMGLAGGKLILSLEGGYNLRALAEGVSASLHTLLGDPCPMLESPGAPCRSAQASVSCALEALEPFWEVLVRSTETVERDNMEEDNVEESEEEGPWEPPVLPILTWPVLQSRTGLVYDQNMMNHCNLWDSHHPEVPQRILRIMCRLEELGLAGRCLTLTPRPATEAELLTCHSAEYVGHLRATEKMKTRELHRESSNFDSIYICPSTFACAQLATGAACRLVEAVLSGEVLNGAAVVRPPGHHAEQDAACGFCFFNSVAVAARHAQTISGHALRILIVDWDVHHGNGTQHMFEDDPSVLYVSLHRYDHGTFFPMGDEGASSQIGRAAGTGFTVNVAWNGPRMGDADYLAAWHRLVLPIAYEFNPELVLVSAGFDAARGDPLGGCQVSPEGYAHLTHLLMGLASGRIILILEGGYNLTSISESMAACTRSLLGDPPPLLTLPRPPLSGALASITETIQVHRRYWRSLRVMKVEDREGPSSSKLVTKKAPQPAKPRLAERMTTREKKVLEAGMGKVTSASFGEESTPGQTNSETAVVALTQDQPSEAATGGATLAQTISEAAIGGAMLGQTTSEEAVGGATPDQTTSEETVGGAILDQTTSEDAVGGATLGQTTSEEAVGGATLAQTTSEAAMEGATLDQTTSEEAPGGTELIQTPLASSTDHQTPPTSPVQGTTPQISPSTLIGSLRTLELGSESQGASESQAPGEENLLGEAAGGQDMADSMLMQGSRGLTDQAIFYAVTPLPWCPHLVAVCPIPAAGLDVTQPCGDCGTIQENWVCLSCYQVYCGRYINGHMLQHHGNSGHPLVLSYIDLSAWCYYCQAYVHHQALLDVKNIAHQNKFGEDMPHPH
The following applies: at 10 µM.

Experiment [2] concerns the target Protein deacetylase HDAC6 (Homo sapiens) (UniProt Q9UBN7). The following applies: at 10 µM. The source holds these as a separate data set.

Out of some 5,600 compounds screened, about 390 (7%) showed an effect of 50% or more. The full list was thinned out, with strong results kept by preference.

The inhibition is the relative decrease from the control value, in per cent.

`Cc1ccc(NC(=O)c2cccc(N(C)C)c2)cc1NC(=O)c1ccc(O)cc1`: the inhibition in experiment [1] was found to be 80.4%.

Consider `Cc1nc(Nc2ncc(C(=O)Nc3c(C)cccc3Cl)s2)cc(N2CCN(CCO)CC2)n1`, for which the inhibition in experiment [1] came to 21.2%.

In the case of `OCc1ccccc1O[C@@H]1O[C@H](CO)[C@@H](O)[C@H](O)[C@H]1O`, the inhibition in experiment [1] is -9.23%.

In the case of `Clc1ccc(N/N=C(\c2ccccc2)c2ccccn2)nc1`, the inhibition in experiment [1] was 25.9%.

For `O=C(/C=C/c1cccnc1)c1ccncc1`, the inhibition in experiment [1] was 2.24%.

For the molecule `CCCCCCCC[N+](C)(C)Cc1ccccc1`, the inhibition in experiment [1] worked out at -8.69%.

Consider `COc1ccccc1C(=O)Nc1cc2c(cc1N1CCCC1)n(C)c(=O)n2C`, for which the inhibition in experiment [1] stood at 46.1%.

With `Cc1c(C)c2c(c(C)c1O)C[C@@](C)(CCC[C@H](C)CCC[C@H](C)CCCC(C)C)OC2`, the inhibition in experiment [1] was determined as 18.1%.

On to `CC(=O)C(=Cc1cc(O)c(O)c([N+](=O)[O-])c1)C(C)=O`, for which the inhibition in experiment [1] was found to be 13.4%.

As for `Nc1ccn([C@@H]2O[C@H](CO)[C@@H](O)C2(F)F)c(=O)n1`, the inhibition in experiment [1] came out at -4.87%.

Turning to `O=c1[nH]c(=O)n([C@H]2C[C@H](O)[C@@H](CO)O2)cc1F`, in experiment [1], the inhibition was 12.7%.

Take `COc1cc2c(NC3CCN(C(C)C)CC3)nc(N3CCC(F)(F)CC3)nc2cc1OCCCN1CCCC1`: in experiment [1], the inhibition is -5.91%.

`C[C@@H](CN1CCC(n2c(=O)[nH]c3cc(Cl)ccc32)CC1)NC(=O)c1ccc2ccccc2c1`: the inhibition in experiment [1] was 8.37%.

For the molecule `Nc1c2c(nc3ccccc13)CCCC2O` (stereo unspecified), in experiment [1], the inhibition was 7.55%.

Take `CN1CCN(CCc2ccc(Cl)c(Cl)c2)CC1`: the inhibition in experiment [1] was determined as 0.9%.

As to `Nc1ncnc(Nc2ccc(Cl)cc2)n1`, the inhibition in experiment [1] was found to be 74.5%.

For the molecule `c1coc(-c2nnc3sc(C4CCCCC4)nn23)c1`, in experiment [1], the inhibition came out at -6.78%.

With `FC(F)(F)c1cccc(-c2noc(-c3cc(-c4ccccc4)c(C(F)(F)F)s3)n2)c1`, the inhibition in experiment [1] worked out at 18.5%.

Turning to `O=C(O)c1ccc(CN2CCC(CN[C@@H]3C[C@H]3c3ccccc3)CC2)cc1`, the inhibition in experiment [1] stood at 59.3%.

Take `COc1ccc(Cl)cc1NC(=O)Nc1cc(C)nc2ccccc12`: in experiment [1], the inhibition is 16.6%.

`Nc1ncnc2c1c(COc1cccc(Cl)c1)nn2C1CCOCC1`: in experiment [1], the inhibition amounted to -8.17%.

As for `Cc1cc(NC(=O)Nc2ccc(F)c(F)c2)n(-c2ccccc2)n1`, in experiment [1], the inhibition worked out at 23.6%.

On to `O=C(O)c1ccc(/C=C2/SC(=S)N(c3cccc(C(F)(F)F)c3)C2=O)cc1`, for which the inhibition in experiment [1] turned out to be 4.63%.

Regarding `CCC(=O)NC[C@@H]1C[C@H]1c1cccc2c1CCO2`, the inhibition in experiment [1] was determined as -8.79%.

Regarding `O=C(NC1CC1)c1cc(-c2cccs2)on1`, the inhibition in experiment [1] is 75.4%.

Consider `CCCCCCCCCCCCCCCC(=O)NCCO`, for which the inhibition in experiment [1] was 7.03%.

With `CCCn1c(=O)[nH]c(=O)c2nc[nH]c21`, the inhibition in experiment [1] was 9.19%.

In the case of EUK 134, CHEMBL5308416, in experiment [2], the inhibition was found to be 33.1%.

As for `Cc1cc(C)c2c(N)c(C(=O)NCc3ccc(Cl)cc3)sc2n1`, the inhibition in experiment [1] was 16.5%.

As to `Cc1cn(C[C@H](N)C(=O)O)c(=O)n(Cc2ccsc2C(=O)O)c1=O`, the inhibition in experiment [1] was determined as 14.3%.

Take `C[C@@H]1O[C@@H](O[C@H]2[C@H](Oc3cc(O)c4c(c3)O[C@H](c3ccc(O)cc3)CC4=O)O[C@H](CO)[C@@H](O)[C@@H]2O)[C@H](O)[C@H](O)[C@H]1O`: in experiment [1], the inhibition was found to be 11.8%.

In the case of `Cc1cc(Cl)ccc1OCCCC(=O)NO`, in experiment [1], the inhibition came out at 98.5%.

With `CCS(=O)(=O)CCn1c([N+](=O)[O-])cnc1C`, the inhibition in experiment [1] came to -4.7%.

As to `CN(N=O)C(=O)N[C@@H](C=O)[C@@H](O)[C@H](O)[C@H](O)CO`, the inhibition in experiment [1] is -1.89%.

With `CCCCCCCCCCCC(=O)N(CCO)CCO`, the inhibition in experiment [1] came to 14.4%.

With `Fc1ccc(Cn2c(NC3CCNCC3)nc3ccccc32)cc1`, in experiment [1], the inhibition is 6.44%.

`OCc1cc(C(O)CNCCCCCCOCCCCc2ccccc2)ccc1O` (stereo unspecified): the inhibition in experiment [1] turned out to be -5.85%.

For `O=C(CCCCCCC(=O)Nc1cccnc1)NO`, the inhibition in experiment [1] is 100%.

In the case of `O=C(O)C[C@H]1CC[C@H](c2ccc(NC(=O)c3nnc(Nc4ccc(F)c(F)c4)o3)cc2)CC1`, the inhibition in experiment [1] was 35.2%.

With `O=C1c2ccccc2C(=O)C1c1ccc(Br)cc1`, the inhibition in experiment [1] was 95.5%.

In the case of `Cc1cc(O)c2c(c1)C(=O)c1cccc(O)c1C2=O`, in experiment [1], the inhibition was 82.4%.

Take `COc1ccc(/C=C/C(=O)Nc2ccccc2C(=O)O)cc1OC`: the inhibition in experiment [1] worked out at 40.8%.

On to `O=c1[nH]c2cc(C(F)(F)F)c(N3CCOCC3)cc2n(CP(=O)(O)O)c1=O`, for which the inhibition in experiment [1] was 1.79%.

Consider `CCCCCCC[N+](CC)(CC)CCCCc1ccc(Cl)cc1`, for which the inhibition in experiment [1] worked out at 11%.

Consider `CN1c2cc3c(cc2N=C(c2ccc(C(=O)O)cc2)c2ccccc21)C(C)(C)CCC3(C)C`, for which the inhibition in experiment [1] worked out at 27.7%.

Regarding `Oc1nc(O)c2nc(O)[nH]c2n1`, the inhibition in experiment [1] is 12.1%.

Regarding `NC(=O)OCC(O)COc1ccc(Cl)cc1` (stereo unspecified), in experiment [1], the inhibition was 47.1%.

For the molecule `Nc1nc(N)c2nc(-c3cccc(O)c3)cnc2n1`, the inhibition in experiment [1] was 88.7%.

Consider `Cc1ccc(S(N)(=O)=O)cc1`, for which, in experiment [1], the inhibition is -0.54%.

With `CN(C)CCOc1cc(-c2cn[nH]c2)ccc1NC(=O)C1COc2ccccc2O1` (stereo unspecified), the inhibition in experiment [1] came to 55.4%.

Take `CC/C=C(\C(=O)N[C@@H]1C(=O)N2C(C(=O)OCOC(=O)C(C)(C)C)=C(COC(N)=O)CS[C@H]12)c1csc(N)n1`: in experiment [1], the inhibition turned out to be 4.66%.

In the case of `O=C(O)C(=O)Cc1c[nH]c2ccccc12`, the inhibition in experiment [1] worked out at 20.3%.

For `NS(=O)(=O)c1cc2c(cc1C(F)(F)F)NC(Cc1ccccc1)NS2(=O)=O` (stereo unspecified), the inhibition in experiment [1] came out at 103%.

Regarding `NCCC(Oc1ccc(C(F)(F)F)cc1)c1ccccc1` (stereo unspecified), the inhibition in experiment [1] was 1.38%.

With `CC(=O)Oc1ccccc1C(=O)Oc1cccc(CO[N+](=O)[O-])c1`, the inhibition in experiment [1] was 48.1%.

Regarding `Nc1ccc(/N=N/c2ccccc2)c(N)n1`, the inhibition in experiment [1] stood at 102%.

The record behind these values is ChEMBL document CHEMBL4808148, “HDAC6 screening dataset using tau-based substrate in an enzymatic assay yields selective inhibitors and activators” (2021).
